The OligoGym collection

These sequences were tested against ESR2 (assay: pooled miR-30 sensor sort-seq; sequence = guide strand). Details: shRNA.
Note: reference of the scale not given here.

Sequence | sensor-assay potency score (higher = more potent)
AAATATAATCATTATGTCCTTG | -0.156
TTGAGCGCCACATCAGCCCCAT | -0.177
TTCCAAGTTAGTGACATTGCTG | -0.291
TTTAACTCTCGAAACCTTGAAG | -0.511
TTTTATCGATTGTACACTGATT | -1.06
TTGTACACTGATTTGTAGCTGG | 0.245
TACAGATGTGATAACTGGCGAT | -0.498
TTTTTATCGATTGTACACTGAT | -0.36
ATCATGTGTACCAACTCCTTGT | -0.273
TAAAAAAGGCCTTACATCCTTC | -0.442
TTACATCCTTCACACGACCAGA | -0.608
TATCGATTGTACACTGATTTGT | -0.431
TTATCGATTGTACACTGATTTG | -1.64
ATCATTAACACCTCCATCCAAC | -1.05
TTACAGGTAAGGTGTGTTCTAG | -0.694
TAGCTGGACAAATATAATCATT | -1.44

What follows are sequences tested against ETFA in the same assay as above. Details: shRNA.

Sequence | sensor-assay potency score (higher = more potent)
TGAACTGCTTCTGAGTTGCCAA | -0.648
TAATTGAACTGCTTCTGAGTTG | -0.401
TTGATGCCTTTTCTGAACTGGC | -0.864
TATAATACCCACAAATATCTGT | 0.241
TCCAACTTGCATGTCATTGGGA | -0.493
TTTCACTTTCTCATCACACTTC | 0.639
TGTAATTGAACTGCTTCTGAGT | -0.4
TAGTTCTCACAAATGTGTCAGG | -0.609
TGTGTAATTGAACTGCTTCTGA | 0.237
TTCTCATCACACTTCACTGTAC | -0.442
TTGATTGCAATGATGTCAGAAA | -0.689
TATTCCATAATCTGCCACTTGG | -0.476
TTTCTGAACTGGCACTACCGCC | -0.966
TCTTGCTGTCTTTCATCCCAGC | -0.987
TTTCTGGTCAAGCCACTCTGAT | -1.17
TTTCTCATCACACTTCACTGTA | 0.00115
TAGCTCTGGTCGATCACTTTTT | -1
TTAGCTCTGGTCGATCACTTTT | -1.24
TAAATAGTTCTCACAAATGTGT | -0.288
TTTACAGAGATCTTGTGCCACC | -0.57
TAAATCTGCAACTATTCCATAA | -0.957
TTATGAAATGTAGCTCTCCATG | -1.39
